Test results from PubChem BioAssay AID588720 (NMMLSC, 2011).
Potency and affinity values are given separately.

molecular target: Beta-adrenergic receptor kinase 1 (Homo sapiens) (UniProt P25098); assay: blockers of aptamer binding to GRK2 – biochemical, flow cytometry beads, FAM-aptamer, powder set 1, dose response (AID 588720); settings: biotinylated GRK2 beads, FAM-aptamer displacement; series mostly up to 100 µM; aptamer binding inhibition: at the top concentration
Sequence (P25098 whole entry, looked up): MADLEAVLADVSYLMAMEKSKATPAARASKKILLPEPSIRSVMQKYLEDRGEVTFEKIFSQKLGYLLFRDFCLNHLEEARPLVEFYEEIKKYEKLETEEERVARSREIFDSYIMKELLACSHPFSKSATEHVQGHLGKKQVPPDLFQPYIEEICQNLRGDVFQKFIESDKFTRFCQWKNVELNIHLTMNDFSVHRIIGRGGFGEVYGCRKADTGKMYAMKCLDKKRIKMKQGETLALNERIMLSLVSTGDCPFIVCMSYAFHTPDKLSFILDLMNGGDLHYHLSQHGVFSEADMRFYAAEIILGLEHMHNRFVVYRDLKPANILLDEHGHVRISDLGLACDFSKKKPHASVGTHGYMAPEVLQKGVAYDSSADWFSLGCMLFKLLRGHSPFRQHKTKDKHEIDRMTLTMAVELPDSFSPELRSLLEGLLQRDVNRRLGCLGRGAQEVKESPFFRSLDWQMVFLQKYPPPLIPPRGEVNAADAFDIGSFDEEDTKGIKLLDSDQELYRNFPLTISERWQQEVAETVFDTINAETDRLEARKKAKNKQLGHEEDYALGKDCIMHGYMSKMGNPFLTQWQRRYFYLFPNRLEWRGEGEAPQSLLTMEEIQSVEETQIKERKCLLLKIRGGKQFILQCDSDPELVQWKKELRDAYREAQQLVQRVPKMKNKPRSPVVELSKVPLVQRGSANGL

Aptamer binding inhibition, inactive:
Cc1cc2ccccc2n1CCNC(=O)C(C)Oc1ccccc1 (configuration not stated) 11.1%
Cc1ccc(CCNC(=O)CCS(=O)(=O)c2ccc(Br)cc2)cc1 6.77%
Cc1cc2ccccc2n1CCNC(=O)c1cccs1 21.4%
O=C(O)C1CC(=O)N(c2ccc3c(c2)OCCO3)C1 (configuration not stated) 13.3%
CC(=O)N1CCN(Cc2nc3cc(Cl)ccc3c(=O)[nH]2)CC1 0.161%
COC(=O)c1ccccc1NC(=O)CCS(=O)(=O)c1ccc(Br)s1 8.03%
O=C(CN1CCc2ccccc21)NC(=O)NCc1ccccc1 -0.704%
